Experimental data as given in PubChem BioAssay AID489008 (National Center for Advancing Translational Sciences (NCATS), 2010).
Records with an inconclusive call do not appear. The source made the active and inactive calls. The call rests on the fitted dose curve; in most records, active means well fitted inhibition curve with a large enough effect; inconclusive means small, poorly fitted or top-dose-only effect; inactive means flat fitted curve, though single readings scatter.
Further: nearly all actives have a fitted effect of over 40% in size.
Potency means the concentration at half of the fitted maximal effect.

The compounds below were run against Ferritin light chain (Equus caballus) (UniProt P02791) (assay: Confirmation Assay for Identification of Novel General Anesthetics). Settings: apoferritin 1-aminoanthracene fluorescence displacement.
Ferritin light chain (Equus caballus), sequence (P02791 2-175 limits assumed): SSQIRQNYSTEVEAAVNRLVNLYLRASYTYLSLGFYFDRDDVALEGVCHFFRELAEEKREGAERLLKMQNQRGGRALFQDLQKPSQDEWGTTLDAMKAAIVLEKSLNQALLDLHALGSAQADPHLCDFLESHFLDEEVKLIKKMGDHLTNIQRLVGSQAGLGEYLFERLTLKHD
How it was run: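 Horse apoferritin (10 uM) pre-loaded with 1-AMA (50% saturated, PBS) exposed to compounds 10 min at room temperature; loss of 1-AMA fluorescence (380/535 nm) scaled between free and bound ligand, curves fitted with Hill equation.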
`Cc1ccc(O)c(Sc2cc(C)ccc2O)c1` was tested, and the Potency was 7.94 µM (active).
In the case of `Cc1ccccc1Cn1c(C)cc(C)c(C#N)c1=O`, the Potency is reported as 15.8 µM (active).
For `O=S(=O)(Nc1cnc2ccccc2c1)N1CCCCCC1`, the Potency was 28.2 µM (active).
For `Clc1ccc(Nc2nc(C3CC3)cs2)cc1`, the Potency was 39.8 µM (active).
With `O=C(OCC(=O)C12CC3CC(CC(C3)C1)C2)c1cccnc1` the Potency was 22.4 µM (active).
With `O=C1CC(C2CCCO2)C(=O)N1c1cccc(Cl)c1` (stereo not drawn) the Potency was 14.1 µM (active).
For `COc1ccccc1OCC(=O)N1CCCCCCC1`, the Potency was 12.6 µM (active).
For `CC1(COc2ccc(CC3SC(=O)NC3=O)cc2)CCCCC1` (stereo not drawn), the Potency was 14.1 µM (active).
For `CC(=O)c1cccc(NC(=O)CCC2CCCC2)c1`, the Potency was 28.2 µM (active).
For `c1cnc(NC2C3CC4CC(C3)CC2C4)nc1` (stereo not drawn), the Potency was 6.31 µM (active).
For `O=C1CCCCCCC1Sc1ccccc1[N+](=O)[O-]` (stereo not drawn), the Potency was 7.94 µM (active).
For `Fc1cnc(Cl)nc1NC1CCCCC1`, the Potency was 12.6 µM (active).
With `Cc1ccc(NCc2cccnc2)c(Br)c1` the Potency was 8.91 µM (active).
For `Nc1nnc(SCc2ccccc2Cl)s1`, the Potency was 14.1 µM (active).
With `CN(CC(=O)Nc1ccccc1Cl)C1CCCCC1` the Potency was 15.8 µM (active).
In the case of `O=C(COc1ccc(F)c(Cl)c1)N1CCCCCCC1`, the Potency is reported as 35.5 µM (active).
For `CC1CCCCC1NC(=O)COC(=O)c1ccc(N(C)C)cc1` (stereo not drawn), the Potency was 11.2 µM (active).
For `Cc1ccc(Cl)cc1NC(=O)C1COc2ccccc2O1` (stereo not drawn), the Potency was 20 µM (active).
For `Cc1cc(C)cc(OCc2nnc(SCC(=O)OC(C)C)o2)c1`, the Potency was 12.6 µM (active).
In the case of `Cc1ccc(S(=O)(=O)NCCc2ccccc2)cc1`, the Potency is reported as 15.8 µM (active).
For `Nc1nnc(CCC2CCCCC2)s1`, the Potency was 10 µM (active).
For `Cc1cc(C)cc(C(=O)N2CCCCCC2)c1`, the Potency was 20 µM (active).
In the case of `Fc1ccccc1CNc1ccc(Cl)c(Cl)c1`, the Potency is reported as 10 µM (active).
With `O=C(Nc1cccc(Cl)c1)OCc1cncs1` the Potency was 15.8 µM (active).
In the case of `CC1=CCC2C(=O)N(c3ccc(C)cc3)C(=O)C2C1` (stereo not drawn), the Potency is reported as 10 µM (active).
`c1cc2c(cc1NC1CCCCCC1)OCO2` was tested, and the Potency was 8.91 µM (active).
In the case of `Cc1cc(C)n2nc(CC(=O)NC3CCCC(C)C3C)nc2n1` (stereo not drawn), the Potency is reported as 15.8 µM (active).
For `ON1C(c2ccc(Cl)cc2Cl)N(O)[C@H]2CCCC[C@H]21` (stereo partly drawn), the Potency was 7.94 µM (active).
In the case of `Cc1ccccc1Nc1nc2ccccc2s1`, the Potency is reported as 14.1 µM (active).
For `Cc1ccc(-c2ccc(=O)n(CC(=O)NCCc3ccccc3)n2)cc1`, the Potency was 6.31 µM (active).
With `Cc1ccc(NC2CCCN(C(=O)c3cccs3)C2)cc1C` (stereo not drawn) the Potency was 15.8 µM (active).
For `O=C(COC(=O)CCc1ccccc1)NC12CC3CC(CC(C3)C1)C2`, the Potency was 8.91 µM (active).
`O=C(CC1SCCNC1=O)Nc1ccc(Cl)c(Cl)c1` (stereo not drawn) was tested, and the Potency was 20 µM (active).
With `Cc1ccc(OCc2cc(C(=O)N3CCCCCCC3)no2)cc1C` the Potency was 22.4 µM (active).
With `CC(NC(=O)c1ccc(Br)o1)C1CC2CCC1C2` (stereo not drawn) the Potency was 8.91 µM (active).
With `Cc1cc(NS(=O)(=O)c2ccccc2)cc(Cl)c1O` the Potency was 11.2 µM (active).
In the case of `Cc1sc2ncn(CC(=O)NCc3ccco3)c(=O)c2c1-c1ccccc1`, the Potency is reported as 28.2 µM (active).
In the case of `CCC1CCCCN1S(=O)(=O)Cc1ccccc1Cl` (stereo not drawn), the Potency is reported as 15.8 µM (active).
